Compound activity from PubChem BioAssay.
CYP2C19 inh = blocks human cytochrome P450 2C19 | P33261 | CYP2C19 Supersomes, luciferin-H EGE luminescence, 30 min | inhibition, % at 5 µM | hit rate 21% among 96,000 | AID 778;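 active = CYP2C19 inhibition above a set limit at 5 µM in the primary screen, cut at about 50% in these data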;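 note: plate controls were negative control wells for no effect and 2.5 mM tranylcypromine positive control for full effect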
CYP2C19 activ = activators of human cytochrome P450 2C19; activation factor at 5 µM; AID 1025; recombinant CYP2C19, luciferin-H EGE luminescence; stronger effect = higher value; 0 = fully inhibited enzyme, 1 = untreated enzyme; 96,000 tested, under 10 active; P33261;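 active = activation factor of at least 2 at 5 µM in the primary screen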;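 note: 0 = wells with 2.5 mM tranylcypromine and 1 = vehicle-only wells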
Mac1 fbg inh = blocks human CD11b/CD18 adhesion to fibrinogen | inhibition, % at 10 µM | hit rate 0.54% among 93,000 | K562 CD11b/CD18 adhesion to fibrinogen, ATPlite luminescence; Mn2+ added to activate the integrin | P05107+P11215;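 active = primary inhibition of 50% or more at 10 µM, then 40% or more on retest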
Mac1 fbg enh = enhancers of human CD11b/CD18 binding to fibrinogen; K562 CD11b/CD18 adhesion to fibrinogen, ATPlite luminescence; activation, % at 10 µM; hit rate 0.07% among 93,000; AID 1499;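 active = 10 µM primary screen giving 50% or more activity, confirmed by 40% or more on retest at that dose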
CYP2C9 inh = inhibitors of human CYP2C9 | CYP2C9 Supersomes, luciferin-H conversion, luminescence | AID 777 | inhibition, % at 5 µM | hit rate 20% among 96,000 | P11712;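 active = blocking of liver enzyme CYP2C9 beyond about 50% at 5 µM, limit read from the data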
Target sequence (P11712 whole entry, looked up): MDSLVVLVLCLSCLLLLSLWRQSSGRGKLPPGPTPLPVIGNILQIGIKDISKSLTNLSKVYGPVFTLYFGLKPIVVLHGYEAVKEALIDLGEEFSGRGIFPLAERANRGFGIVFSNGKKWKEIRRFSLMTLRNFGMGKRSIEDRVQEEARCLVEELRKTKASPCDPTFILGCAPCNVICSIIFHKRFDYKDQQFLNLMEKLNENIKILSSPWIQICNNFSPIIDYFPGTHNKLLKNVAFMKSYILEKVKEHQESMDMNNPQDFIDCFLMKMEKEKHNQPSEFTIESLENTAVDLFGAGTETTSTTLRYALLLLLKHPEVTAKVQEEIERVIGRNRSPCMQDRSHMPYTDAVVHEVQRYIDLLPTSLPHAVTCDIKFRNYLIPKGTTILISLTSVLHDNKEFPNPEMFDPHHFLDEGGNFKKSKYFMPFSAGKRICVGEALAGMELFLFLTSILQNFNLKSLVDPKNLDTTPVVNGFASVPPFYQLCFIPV
CYP2C9 act = activators of human CYP2C9; AID 1024; P11712; activation factor at 5 µM; hit rate 1.4% among 96,000; recombinant CYP2C9, luciferin-H conversion, luminescence; stronger effect = higher value; factor 1 = untreated enzyme, 0 = blocked;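 active = activation factor of 2 or more for CYP2C9 at a 5 µM dose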;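 note: 0 = sulfaphenazole-blocked wells and 1 = vehicle-only wells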
Active calls of the source: *; x = no result shown. Shown are actives, neighbours in structure and some others; about 28% of the full set was active somewhere.

SMILES	CYP2C19 inh	CYP2C19 activ	Mac1 fbg inh	Mac1 fbg enh	CYP2C9 inh	CYP2C9 act
COc1cc(C(=O)Nc2ccc(Br)cc2C(=O)c2cc(OC)c(OC)c(OC)c2)cc(OC)c1OC	67.9*	0.3	-7.8	16.0	93.0*	0.1
c1ccc(Cc2nn[nH]n2)cc1	-18.4	1.2	2.1	-2.1	-2.5	1
COc1ccc(C2=Nn3c(nnc3-c3ccccn3)SC2)cc1OC	62.2*	0.4	24.4	-4.8	36.3	0.6
CN(C)/C=N/c1c(C#N)cnn1-c1ncnc2sc(-c3ccccc3)cc12	86.7*	0.1	8.9	-0.7	91.7*	0.1
CCn1c2ccccc2c2nnc(SCc3cc(=O)n4ccsc4n3)nc21	87.0*	0.1	-20.6	-1.4	65.4*	0.3
Cc1ccc2nc(NC(=O)CSc3ncnc4c3oc3ccccc34)sc2c1	21.8	0.8	22.9	70.8	27.1	0.7
C=CC(=C)CC(NC)c1ccccc1 (configuration not stated)	-0.9	1	9.1	2.2	-10.5	1.1
CCOC(=O)c1ccccc1NC(=O)CSc1nnc(COc2ccccc2C)n1C	40.8	0.6	-2.7	-1.0	-33.9	1.3
O=C(O)CCC(=O)N1CC=C(c2ccccc2)CC1	12.4	0.9	-0.8	-1.3	26.8	0.7
CC(C)CCNC(=O)C1CCN(S(=O)(=O)c2ccc3c(c2)CCC(=O)N3)CC1	16.2	0.8	-14.5	15.0	58.8*	0.4
CC(=O)C1=C(C)Nc2ncnn2C1c1cccc(OCc2ccccc2)c1 (configuration not stated)	11.3	0.9	-0.6	-0.3	-13.2	1.1
Cc1c(C(=O)OC(C)C)[nH]c2c1C(=O)CC(C)(C)C2	75.3*	0.2	5.1	-3.8	75.5*	0.2
Cc1nn(-c2ccccc2)c(C)c1/C=N/NC(=O)c1cc(-c2ccccc2)n[nH]1	69.8*	0.3	20.7	-4.8	86.1*	0.1
Cc1ccc(C(=O)CC2(O)C(=O)N(Cc3ccccc3Cl)c3ccccc32)o1 (configuration not stated)	55.2*	0.4	24.9	0.4	-43.5	1.4
CCCCN(C(=N)N1CCCCC1)c1nc(C)c([N+](=O)[O-])c(=O)[nH]1	x	x	-9.3	5.8	x	x
COc1ccc(C(C)=O)cc1COC(=O)c1ccc(S(=O)(=O)N2CCOCC2)cc1	51.4*	0.5	1.1	10.2	93.9*	0.1
CC(=O)Nc1cccc(C(=O)/C=C/c2ccco2)c1	47.0	0.5	6.6	-5.1	-126.2	2.3*
COC(=O)CC1COc2ccccc2N1C(=O)c1cccc(Cl)c1 (configuration not stated)	62.7*	0.4	x	x	45.7	0.5
CCC(C)[C@H](N)c1nnc(SCC(=O)c2ccc(Cl)cc2)o1 (some centres not stated)	99.7*	0	4.9	-2.5	70.9*	0.3
O=C(COc1ccc([N+](=O)[O-])cc1)Nc1ccc(C(=O)NCc2cccnc2)cc1	12.1	0.9	x	x	16.3	0.8
COc1ccc2c(=O)c(-c3ccccc3)c(C)oc2c1	18.9	0.8	2.6	1.8	11.8	0.9
COc1ccccc1NC(=O)N1CCc2[nH]c3ccc(F)cc3c2C1	66.7*	0.3	-6.8	-1.6	-29.6	1.3
CCCCOC(=O)CSc1nc(N)c(C#N)c(-c2ccc(OCC)cc2)c1C#N	16.9	0.8	-19.0	-3.7	22.8	0.8
N#CCc1nnc2n1-c1ccccc1CCC2	16.3	0.8	2.9	-3.5	8.8	0.9
CCOC(=O)C1=C(C)NC(SCC(=O)OC)=C(C#N)C1c1ccc(C(=O)OC)cc1 (configuration not stated)	96.6*	0	12.8	8.7	95.9*	0
COc1ccc2[nH]c(=O)c(CN(Cc3cccs3)Cc3nnnn3Cc3ccccc3)cc2c1	5.0	0.9	8.6	-2.8	13.4	0.9
CCN1C(=O)c2cccc3c(S(=O)(=O)Nc4ccccc4OC)ccc1c23	61.4*	0.4	-5.0	4.7	98.8*	0
Cn1nc([N+](=O)[O-])c2c(-c3nc4ccccc4s3)c(N)n(C3CCCCC3)c2c1=O	-7.6	1.1	6.8	0.0	28.9	0.7
